Assay results reported in PubChem BioAssay (Tox21).
Results filed as inconclusive are left out. A call without a number means that no potency is given here. Active and inactive are the calls of the source. Calls follow the shape of the full dose curve.

experiment: p53 small molecule agonists, cell-based qHTS assay with rat liver microsomes (AID 1963578); settings: HCT-116 p53RE-bla, beta-lactamase ratio, 16 h; series mostly up to 66 µM
Text: U.S. Tox21 Program National Center for Advancing Translational Sciences [NCATS] Division of Preclinical Innovation [DPI] U.S. Environmental Protection Agency [EPA] National Institutes of Environmental Health Sciences [NIEHS] National Toxicology Program [NTP] U.S. Food and Drug Administration [FDA] Tox21 Assay Overview: p53, a tumor suppressor protein, is activated following cellular insult, including DNA damage and other cellular stresses. The activation of p53 regulates cell fate by inducing DNA repair, cell cycle arrest, apoptosis, or cellular senescence. The activation of p53, therefore, is a good indicator of DNA damage and other cellular stresses. […] The activation of the reporter gene under culture conditions can be detected by fluorescence intensity. This cell line was used to screen the Tox21 10K compound library in the condition of presence of rat liver microsomes and to identify agonists that activate the p53 signaling pathway after in vitro metabolic activation (Ooka et al., Archive of Toxicology 96:1975-1987, 2022).
Tox21 Assay Protocol Summary: The p53RE-bla cells were dispensed at 4,000cells/3ul/well in 1536-well black-clear bottom plates. After the assay plates were incubated at 37 C, 5% CO2 incubator for 5 hours, 23 nL of compounds dissolved in DMSO, positive controls or DMSO only was transferred to the assay plate. Following compound addition, 3 uL of rat liver microsomes (Molecular Toxicology, Boone, NC) at final concentration of 0.5 mg/mL and 1uL of Beta-Nicotinamide adenine dinucleotide 2-phosphate (NADPH) at final concentration of 0.5 mg/mL were transferred to the assay plate. The plates were incubated at 37 C for 16 hours. 1 uL of LiveBLAzer detection mixture was added to each well and the plates were incubated at room temperature in the dark for 2 h.

With CCNc1cccc(C)c1 as the compound, how does the Potency read?
Its Potency is “inactive”.

Which Potency does the source give for COc1ccc([N+](=O)[O-])cc1N here?
Its Potency is “inactive”.

For C=CC(C)(C)C, which Potency is on record?
Its Potency is “inactive”.

For CC(C)[N+](C)(CCOC(=O)C1c2ccccc2Oc2ccccc21)C(C)C, which Potency is on record?
Its Potency is “inactive”.

For CC1=NN(c2ccccc2)C(=O)C1, which Potency is on record?
The Potency was “inactive”.

For CCCCCC(=O)O, which Potency is on record?
Its Potency is “inactive”.

Which Potency does the source give for CCCCCC1C(=O)CCC1CC(=O)OC (stereo not given) here?
The Potency was “inactive”.

Which Potency does the source give for C[C@]12C=CC(=O)C=C1CC[C@H]1[C@@H]3C[C@@H](O)[C@](O)(C(=O)CO)[C@@]3(C)C[C@H](O)[C@@]12F here?
The Potency was “inactive”.

Which Potency does the source give for C#C[C@]1(O)CC[C@H]2[C@@H]3CCC4=Cc5oncc5C[C@]4(C)[C@H]3CC[C@@]21C here?
The Potency was “inactive”.

With CCCCOC(=O)CC(CC(=O)OCCCC)(OC(C)=O)C(=O)OCCCC as the compound, how does the Potency read?
The Potency was “inactive”.

For Oc1ccc(O)cc1, which Potency is on record?
The Potency was “inactive”.

For CC(=O)O[C@]1(C(C)=O)CC[C@H]2[C@@H]3C[C@H](C)C4=CC(=O)CC[C@]4(C)[C@H]3CC[C@@]21C, which Potency is on record?
The Potency was “inactive”.

With CC12CCC(CC1)C(C)(C)O2 as the compound, how does the Potency read?
The Potency was “inactive”.

For CCCCCCCCCCCCCCCC(=O)O, which Potency is on record?
Its Potency is “inactive”.

Which Potency does the source give for CCCCCCOC(C)=O here?
Its Potency is “inactive”.

For c1cc(-c2ccncc2)ccn1, which Potency is on record?
The Potency was “inactive”.

With NC(=O)NC(N)=O as the compound, how does the Potency read?
The Potency was “inactive”.

For CC(=O)Nc1cccc(O)c1, which Potency is on record?
Its Potency is “inactive”.

Which Potency does the source give for CC(O)CC(C)(C)O (stereo not given) here?
The Potency was “inactive”.

With CC1CCC2CC1C2(C)C (stereo not given) as the compound, how does the Potency read?
The Potency was “inactive”.

Which Potency does the source give for CC1(C)[C@@H]2CC[C@@]1(C)C(=O)C2 here?
The Potency was “inactive”.

Which Potency does the source give for CC(C)=CCCC(C)CCO (stereo not given) here?
The Potency was “inactive”.

With CCCCOC(=O)COc1ccc(Cl)cc1Cl as the compound, how does the Potency read?
Its Potency is “inactive”.

For Nc1nc2ncc(CNc3ccc(C(=O)N[C@@H](CCC(=O)O)C(=O)O)cc3)nc2c(=O)[nH]1, which Potency is on record?
Its Potency is “inactive”.

For O=c1[nH]c(=O)n([C@H]2C[C@H](O)[C@@H](CO)O2)cc1Br, which Potency is on record?
Its Potency is “inactive”.

Which Potency does the source give for Nc1nc2ccccc2[nH]1 here?
The Potency was “inactive”.

With O=C=NCCCCCCN=C=O as the compound, how does the Potency read?
Its Potency is “inactive”.

With CC(CCC(=O)O)(c1ccc(O)cc1)c1ccc(O)cc1 as the compound, how does the Potency read?
Its Potency is “inactive”.

Which Potency does the source give for Brc1cc(Oc2cc(Br)c(Br)c(Br)c2Br)c(Br)c(Br)c1Br here?
The Potency was “inactive”.

Which Potency does the source give for C=C(C)C(=O)OCC(C)C here?
Its Potency is “inactive”.

For CC(=O)Nc1ccc2c(c1)Cc1cc(NC(C)=O)ccc1-2, which Potency is on record?
Its Potency is “inactive”.

Which Potency does the source give for CCn1c2ccccc2c2cc(N)ccc21 here?
The Potency was “inactive”.

With CCCCC(CC)COC(=O)c1ccc(C(=O)OCC(CC)CCCC)cc1 (stereo not given) as the compound, how does the Potency read?
Its Potency is “inactive”.

Which Potency does the source give for CCCCOCCOCCO here?
The Potency was “inactive”.

For Clc1cc(Cl)c(Cl)cc1Cl, which Potency is on record?
Its Potency is “inactive”.

For CC(C)=CCC/C(C)=C/CO, which Potency is on record?
Its Potency is “inactive”.

For CC(CCO)CC(C)(C)C (stereo not given), which Potency is on record?
The Potency was “inactive”.

Which Potency does the source give for OC(Cn1cncn1)(Cn1cncn1)c1ccc(F)cc1F here?
The Potency was “inactive”.

With CCCCCCC=O as the compound, how does the Potency read?
Its Potency is “inactive”.

Which Potency does the source give for CCN1CCCC1=O here?
The Potency was “inactive”.
